These results are taken from the supplement of paper PMC5641865, “A screen for kinase inhibitors identifies antimicrobial imidazopyridine aminofurazans as specific inhibitors of the Listeria monocytogenes PASTA kinase PrkA” (The Journal of Biological Chemistry, 2017).

Each structure is given as a SMILES string. Counter-ions that a name gives are not always drawn. ± gives the standard deviation of the averaged measurements.
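Also: End-point A600 read in BHI broth at 37 °C with 2% DMSO, inhibition computed as (1 − OD with compound plus ceftriaxone ÷ OD with ceftriaxone only) × 100.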

In the assay the test system is Listeria monocytogenes 10403S. The assay can be described thus: growth inhibition relative to ceftriaxone-alone control; higher = stronger potentiation of ceftriaxone growth inhibition. The note with it: 10 µM; ceftriaxone 1 ug/ml; 12 h.
Turning to `C=CC(=O)Nc1cccc(Oc2nc(Nc3ccc(N4CCN(C)CC4)cc3)ncc2Cl)c1`, the growth inhibition amounted to 13.3 ± 3.3%.

On to `NS(=O)(=O)c1cccc(N/C=C2\C(=O)Nc3ccccc32)c1`, for which the growth inhibition was -6.18 ± 1%.

`Cc1ccc(F)c(NC(=O)Nc2ccc(-c3cccc4[nH]nc(N)c34)cc2)c1` [Linifanib (ABT-869)]: the growth inhibition is 29.9 ± 19%. As for `Cc1cc(C(=O)NOCCO)c(Nc2ccc(I)cc2F)n(C)c1=O`, the growth inhibition was determined as 13.2 ± 5.6%. Next, `O=c1cc(N2CCOCC2)oc2c(-c3ccccc3)cccc12`: 27.4 ± 29%; `Fc1ccc(-c2ncn(C3CCNCC3)c2-c2ccnc(Oc3ccc(F)c(F)c3)n2)cc1`: 10.7 ± 16%; `COc1cccc(/C=N/Nc2ncnc3c2cnn3-c2cccc(OC)c2)c1`: -3.29 ± 11%. Next, `CC1=C(C(=O)Nc2ccc3[nH]nc(C)c3c2)C(c2ccc(C(F)(F)F)cc2)CC(=O)N1` (centres undefined): -1.71 ± 13%. Next, `O=C(Nc1n[nH]c2nc(-c3ccc(O)cc3)c(Br)cc12)C1CC1`: -9.15 ± 4.2%; `CCc1cc2c(cc1N1CCC(N3CCOCC3)CC1)C(C)(C)c1[nH]c3cc(C#N)ccc3c1C2=O`: -2.85 ± 9.2%. In the case of `NS(=O)(=O)c1ccc(N/N=C2\C(=O)Nc3ccc4ncccc4c32)cc1`, the growth inhibition is -6.48 ± 3.8%. Next, `Fc1ccc(-c2cc(-c3c[nH]nc3-c3ccccn3)ccn2)cc1`: -6.8 ± 13%. Next, `C[C@@H](Oc1cc(-n2cnc3ccc(OC[C@@H](O)CO)cc32)sc1C(N)=O)c1ccccc1Cl`: -3.67 ± 1.5%. Next, `NS(=O)(=O)c1cccc(Nc2cc(-c3ccc(F)cc3)n[nH]2)c1`: -5.13 ± 10%; `COc1cc2ncn(-c3cc(OCc4ccccc4C(F)(F)F)c(C(N)=O)s3)c2cc1OC`: -2.24 ± 0.56%; `Nc1nc(-c2ccc(F)cc2)c(-c2ccc3ncccc3n2)s1`: -1.57 ± 2.7%. As to `CCn1c(-c2nonc2N)nc2c(C#CC(C)(C)O)ncc(OC[C@@H]3CCCN3)c21`, the growth inhibition came out at 74 ± 6.7%. `O=C1Nc2ccccc2/C1=C/Nc1ccc2[nH]c(=O)[nH]c2c1`: the growth inhibition turned out to be 7.54 ± 1.1%. On to `CN1CCN(Cc2ccc(-c3cc4ncnc(Nc5ccc(OCc6cccc(F)c6)c(Cl)c5)c4s3)o2)CC1`, for which the growth inhibition stood at 3 ± 2.7%.

Regarding `O=C(NOCC1CC1)c1ccc(F)c(F)c1Nc1ccc(I)cc1Cl`, the growth inhibition came out at 8.54 ± 25%. Next, `c1ccc(-c2n[nH]cc2-c2ccnc(-c3ccc(OCCN4CCOCC4)cc3)c2)nc1`: -1.77 ± 9.5%; `CN(c1ccc(NC(=O)NCCN2CCOCC2)cc1)c1ccnc(Nc2ccc(CS(C)(=O)=O)cc2)n1`: -5.31 ± 3%. Next, `COCCOc1ccc2c(c1)ncn2-c1ccc2cccc(N3CCC(N)CC3)c2n1`: 7.08 ± 14%; `Clc1ccc(Nc2nnc(Cc3ccncc3)c3ccccc23)cc1` [Vatalinib 2HCl (PTK787)]: 24.8 ± 20%; `CCS(=O)(=O)c1ccc(OC)c(Nc2ncc(-c3cccc(OC)c3)o2)c1`: -9.19 ± 17%. Next, `Cc1[nH]nc2ccc(-c3cncc(OC[C@@H](N)Cc4ccccc4)c3)cc12`: 76.8 ± 16%; `Cc1cc(O)cc(C)c1/C=C/c1cncc(-c2nn[nH]n2)c1`: -2.34 ± 0.16%; `Cc1ncc(-c2ccnc(Nc3ccc(S(C)(=O)=O)cc3)n2)n1C(C)C`: 97.4 ± 2.4%. Regarding `NC(=O)c1cccc(Nc2nccc(Nc3cccc(F)c3)n2)c1`, the growth inhibition is -4.52 ± 12%.

Take `COc1cc2ncnc(Nc3ccc(O)c(Br)c3)c2cc1OC`: the growth inhibition was found to be 13.4 ± 5.2%. Next, `CS(=O)(=O)CCNCc1ccc(-c2ccc3ncnc(Nc4ccc(OCc5ccccc5)c(Br)c4)c3c2)o1`: -2.35 ± 3.3%; `CCOc1cc2ncc(C#N)c(Nc3ccc(OCc4ccccn4)c(Cl)c3)c2cc1NC(=O)/C=C/CN(C)C` [Neratinib (HKI-272)]: 12.3 ± 9.7%; `CCn1c(-c2nonc2N)nc2c(C#CC(C)(C)O)nc(CN3CCCC3)cc21`: 4.95 ± 5.7%. Next, `ON=C1CCc2cc(-c3nc(C4CCNCC4)[nH]c3-c3ccncc3)ccc21`: 7.4 ± 4.8%; `NS(=O)(=O)c1ccc(N/N=C2\C(=O)Nc3ccc(Cl)cc32)cc1`: -12.5 ± 11%. With `Cc1ccc(Nc2nccc(N(C)c3ccc4c(C)n(C)nc4c3)n2)cc1S(N)(=O)=O` [Pazopanib HCl], the growth inhibition turned out to be 20.4 ± 13%. Next, `Cc1ccc(-c2cc3c(NC(=O)C4CC4)ncnc3o2)cc1`: -3.41 ± 5.3%; `Fc1cccc(COc2ccc(Nc3ncnc4sc(-c5cccs5)cc34)cc2Cl)c1`: -4.36 ± 4.4%. As for `C[C@@H]1CN(CC(=O)Nc2ccc3c(c2)Cc2cccc(-c4cc(=O)cc(N5CCOCC5)o4)c2S3)C[C@H](C)O1`, the growth inhibition was 27.5 ± 4.1%.
